The list is not random: actives were taken first. Their share in the collection is about 5%.
SENP7 inh: SENP7 protease inhibition; AID 434973; recombinant SENP7, Z-RLRGG-aminoluciferin luminescence, 40 min; 330,000 compounds, 1.5% hits; inhibition, % at 5 µM; Q9BQF6;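 active = inhibition above about 50% at the single test dose, limit read from the data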;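 also: plate controls were DMSO with enzyme for no effect and no enzyme buffer wells for full effect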
SENP6 block: inhibitors of human SENP6 protease; Q9GZR1; Recombinant SENP6 catalytic domain, aminoluciferin luminescence; inhibition, % at 10 µM; 330,000 compounds, 1.8% hits; AID 2599;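 active = inhibition above about 50% at the single tested dose, limit read from the data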;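 also: plate controls were DMSO wells with enzyme for no effect and DMSO wells lacking enzyme for full effect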
Target sequence (Q9GZR1 628-1112 limits assumed): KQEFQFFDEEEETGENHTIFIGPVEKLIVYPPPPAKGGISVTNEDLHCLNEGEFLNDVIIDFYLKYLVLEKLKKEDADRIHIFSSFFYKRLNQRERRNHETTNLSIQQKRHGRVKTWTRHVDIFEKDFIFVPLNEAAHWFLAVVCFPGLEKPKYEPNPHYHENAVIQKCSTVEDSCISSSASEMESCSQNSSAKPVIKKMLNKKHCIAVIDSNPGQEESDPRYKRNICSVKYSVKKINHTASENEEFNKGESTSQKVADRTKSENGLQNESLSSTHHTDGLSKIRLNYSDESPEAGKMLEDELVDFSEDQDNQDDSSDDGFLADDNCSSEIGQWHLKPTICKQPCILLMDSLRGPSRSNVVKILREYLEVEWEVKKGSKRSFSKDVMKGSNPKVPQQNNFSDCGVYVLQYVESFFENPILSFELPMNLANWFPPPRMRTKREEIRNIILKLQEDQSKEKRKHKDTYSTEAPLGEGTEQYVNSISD
SENP8 block-1: inhibitors of human SENP8 protease. recombinant SENP8, Nedd8 substrate fluorescence. inhibition, % at 20 µM. 360,000 compounds, 0.64% hits; in the data active = inhibition mostly above about 40%, no sharp cut-off; inactive = mostly below about 27%
AHR act: activates the human aryl hydrocarbon receptor; P35869; activation, % at 5 µM; 320,000 compounds, 2.5% hits; AID 2796; AHR-responsive luciferase reporter cells, luminescence; in the data active = activation above about 47%;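 also: 0% = vehicle wells and 100% = reference agonist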
EBI2 antag: EBI2 (human) antagonism; inhibition, % at 5 µM; P32249; EBI2 beta-arrestin recruitment, luminescence, 7a,25-OHC stimulated; 360,000 compounds, 0.81% hits; in the data active = inhibition above about 38%;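 also: enzyme fragment complementation signal reports receptor beta-arrestin coupling in cells; 0% = agonist plus DMSO wells and 100% = wells without agonist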
SENP8 block-2: SENP8 protease inhibition | Q96LD8 | 330,000 compounds, 1.2% hits | purified SENP8, Z-RLRGG-aminoluciferin cleavage, luminescence | inhibition, % at 10 µM; in the data active = inhibition above about 50%
SENP8 conf: confirmation of human SENP8 protease inhibitors. 6,200 compounds, 40% hits. shares compounds with SENP7 inh. Recombinant SENP8, Z-RLRGG-aminoluciferin luminescence, 60 min. inhibition, % at 12.5 µM;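 active = mean inhibition across replicates above about 50%, limit read from the data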
SENP6 conf: confirmation of human SENP6 protease inhibitors; shares compounds with SENP7 inh; 6,200 compounds, 58% hits; inhibition, % at 12.5 µM; recombinant SENP6, Z-RLRGG-aminoluciferin luminescence
SENP7 confirm: human SENP7 inhibition, confirmed; shares compounds with SENP7 inh; recombinant SENP7, Z-RLRGG-aminoluciferin luminescence, 40 min; inhibition, % at 12.5 µM; 6,200 compounds, 69% hits
Casp3 SENP sel: inhibits human caspase-3 in SENP selectivity test. inhibition, % at 12.5 µM. 6,200 compounds, 60% hits. purified caspase-3, Z-DEVD-aminoluciferin luminescence, 60 min. shares compounds with SENP7 inh;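 active = mean inhibition above about 50%, limit read from the data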;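 also: plate controls were enzyme with DMSO for no effect and wells without caspase-3 for full effect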
Luc interf: interferes with luciferase luminescence in SENP counter-screen; 6,200 compounds, 39% hits; shares compounds with SENP7 inh; Pre-incubated SENP8/Z-RLRGG-aminoluciferin, luciferase luminescence interference; AID 488919; inhibition, % at 12.5 µM;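 active = mean inhibition above about 50% when retested at one dose, limit read from the data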;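 also: plate controls were DMSO wells with completed reaction for no effect and substrate without enzyme for full effect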
* hit, by the source's call; i = inactive; nt = no result shown.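 The calls were made as follows, unless noted: active = mean inhibition above about 50% in the one-dose retest (limit read from the data); inactive = the rest.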

SMILES	SENP7 inh	SENP6 block	SENP8 block-1	AHR act	EBI2 antag	SENP8 block-2	SENP8 conf	SENP6 conf	SENP7 confirm	Casp3 SENP sel	Luc interf
CC(C)[C@H](NS(=O)(=O)c1ccccc1)C(=O)OCC(=O)NC(=O)c1cccn1C	11	60*	3	1	-7	27	47	38	68*	61*	9
Cc1c(CCC(=O)NC2CC2)c(=O)oc2c(C)c(O)ccc12	-13	4	-214	-3	4	-14	nt	nt	nt	nt	nt
COc1ccc2nc(NC(=O)c3ccoc3C)sc2c1	100*	101*	-58	-3	-3	97*	97*	100*	103*	98*	97*
Nc1nc(Cl)c(N)c(NCC2(CO)CC(CCc3ccccc3)C2)n1 (configuration not stated)	nt	nt	-232	nt	-6	nt	nt	nt	nt	nt	nt
Cc1nc(SCc2nc3ccccc3[nH]2)c2oc3ccccc3c2n1	-7	-12	12	11	24	3	nt	nt	nt	nt	nt
O=C(CCCc1ccccn1)c1ccc(-c2ccccc2)cc1	nt	nt	-27	nt	-2	nt	nt	nt	nt	nt	nt
O=C(Nc1ccc(OCc2ccccc2)cc1)c1ccccc1	67*	29	13	-2	-9	5	5	8	8	6	-5
C/C(=N\N=C(N)N)c1cccc([N+](=O)[O-])c1	6	-9	9	9	-13	-6	nt	nt	nt	nt	nt
O=[N+]([O-])c1ccccc1N/N=C/c1ccccc1	95*	63*	20	7	0	61*	22	21	11	26	-3
COC(=O)c1sc(NC(=O)c2ccncc2)nc1C	94*	90*	9	0	2	86*	80*	91*	100*	97*	49
CC(=O)Nc1cccc(NC(=O)C(=O)Nc2ccc3c(c2)N(C(=O)C2CC2)CCC3)c1	50*	59*	-21	nt	-6	28	-4	30	75*	65*	24
Cc1ccc(NC(=S)N2CCN(S(=O)(=O)c3ccccc3)CC2)cc1C	-3	3	7	nt	-4	-5	nt	nt	nt	nt	nt
Clc1ccccc1-c1nnc(-c2ccc3c(c2)OCO3)o1	90*	92*	-399	-4	7	89*	64*	94*	95*	79*	59*
O=C1C=C(c2ccc(O)cc2)C[C@@H](c2ccc3c(c2)OCO3)C1	-15	-10	1	17	16	-18	nt	nt	nt	nt	nt
O=S1(=O)CC(N2CCC(c3ccccc3)CC2)CN1Cc1ccccc1 (configuration not stated)	nt	nt	9	nt	17	nt	nt	nt	nt	nt	nt
Cc1cccc(-c2oc3ccccc3c2C#CCCCCO)c1	6	-19	-491	17	-8	-15	nt	nt	nt	nt	nt
O=C(Nc1ccccc1)c1ccc(NC(=O)C2CC2)cc1	62*	58*	2	-2	17	33	-28	2	67*	64*	-9
O=C(N/N=C\c1cn[nH]c1-c1ccccc1)c1cccs1	8	-21	-45	30	-49	-4	nt	nt	nt	nt	nt
CC(=O)Oc1ccc(-c2nc(-c3cccnc3)no2)cc1	100*	96*	14	0	3	98*	97*	99*	103*	98*	37
CC1(C)CC(=O)C(C=Nc2ccc3[nH]ncc3c2)=C(O)C1	5	3	-104	5	-7	-4	nt	nt	nt	nt	nt
O=C(/C=C/Nc1cccc(O)c1)c1ccccc1	98*	97*	-90	0	3	96*	99*	99*	103*	97*	98*
COc1cccc(-c2nc(-c3ccccn3)no2)c1OC	3	-10	-23	7	4	-3	nt	nt	nt	nt	nt
O=C(/C=C/c1ccc2c(c1)OCO2)c1ccccn1	71*	75*	0	9	-4	73*	92*	89*	95*	69*	68*
Cc1cccc(CN2CCN(C3CN(Cc4cn(Cc5ccc(Cl)cc5)nn4)S(=O)(=O)C3)CC2)c1 (configuration not stated)	nt	nt	16	nt	-4	nt	nt	nt	nt	nt	nt
[O-]/C(=C(\C(=S)Nc1cccc2ccccc12)[n+]1ccccc1)c1ccc(OC(F)F)cc1	nt	nt	-202	nt	5	nt	nt	nt	nt	nt	nt
SMILES	SENP7 inh	SENP6 block	SENP8 block-1	AHR act	EBI2 antag	SENP8 block-2	SENP8 conf	SENP6 conf	SENP7 confirm	Casp3 SENP sel	Luc interf
Cn1c(N2C(=O)CC(Cc3ccccc3)C2=O)nc2ccccc21 (configuration not stated)	-5	-24	21	1	-8	1	nt	nt	nt	nt	nt
COc1ccc(-c2nc3ccccc3n2OCC(=O)O)cc1	-2	11	2	3	3	4	nt	nt	nt	nt	nt
Cc1cc(C)n(-c2ccc(C(=O)Oc3ccc4c(c3)OCO4)cc2)n1	67*	-5	-8	2	1	45	62*	70*	91*	67*	57*
NC(=O)c1ccccc1N/C=C/C(=O)c1cccs1	76*	92*	i	8	-4	81*	4	90*	98*	94*	88*
CCCCOc1ccc(/C=C2/Sc3ccccc3C2=O)cc1	71*	44	-245	5	-7	76*	3	18	15	12	8
Cc1cc(N/N=C/c2ccc3c(c2)OCO3)nc2ccccc12	70*	59*	-425	11	-3	47	28	68*	88*	35	43
COc1ccccc1NC(=O)CCSc1ccc(C)cc1	34	51*	23	0	4	21	24	22	63*	43	35
Cc1cc2nc(-c3cccnc3SCC(=O)NC(C)C)[nH]c2cc1C	87*	90*	-371	54*	9	82*	86*	85*	98*	88*	9
CCCCn1c(SCC(=O)NC2CC2)nc2cc(C(=O)OC)ccc2c1=O	nt	nt	-63	nt	-8	nt	nt	nt	nt	nt	nt
CC(c1ccco1)N(C(=O)COc1ccc(Cl)cc1)c1ccccn1 (configuration not stated)	2	50*	-5	5	2	18	30	22	18	53*	51*
O=C(NCc1ccccc1)C1CCCN(S(=O)(=O)c2cccc3nsnc23)C1 (configuration not stated)	-4	-1	12	3	-9	-3	nt	nt	nt	nt	nt
COc1ccc(NC(=O)c2oc3ccccc3c2NC(=O)COc2ccccc2OC)c(OC)c1	5	-3	-14	23	5	8	nt	nt	nt	nt	nt
COc1cccc(-c2nc(-c3ccncc3)no2)c1	80*	78*	1	8	3	70*	73*	78*	94*	86*	61*

Screening results as filed in PubChem BioAssay.
